Only some compounds are listed: those with a hit (about 10% of all), similar ones and a draw of the others.
G9a inh – blocks human histone lysine methyltransferase G9a; Potency, µM (series often up to 102 µM), inactives show top-dose activity, negative = inhibition, usual class: inhibitors; G9a H3K9 monomethylation, AlphaScreen, 2 h; Q96KQ7; hit rate 8.8% among 350,000; also: potency is read from the fitted curve at half-maximal effect; % is scaled to controls: 0 for no effect and ±100 for the full control effect; nearly all actives have a fitted effect of over 75% in size
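Using a bead-based AlphaScreen, monomethylated H3K9 product from 2 h room-temperature reactions (G9a 20 nM, peptide 500 nM, SAM 20 uM) was detected with 0.5 ug/mL rabbit anti-H3K9me1 antibody.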
Six1-Eya2 blk – blocks human Six1 binding to Eya2 | Q15475+O00167 | hit rate 0.56% among 360,000 | activity change, % (concentration not given with the values) | AlphaScreen GST-Six1/His-Eya2 binding, biochemical; stronger effect = lower value; in the data active = activity change below about -65%; inconclusive = mostly about -30% to -63%; also: % is scaled to controls: 0 for no effect and ±100 for the full control effect
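GST-Six1 + His-Eya2 (5X stock: 250/500 nM); Tris pH 8.0, 300 mM NaCl, 0.05% BSA, 0.02% Tween 20; GSH donor/Ni acceptor beads; 1 h 37 °C dark; AlphaScreen readout.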
HP1b chromo inh – inhibitors of HP1-beta chromodomain binding to methylated histone tails; P83916; AlphaScreen HP1-beta / biotin-H3K9me3 peptide binding; Potency, µM (series often up to 114 µM), for the others: at the highest dose activity change, negative = inhibition, most hits filed as inhibitors; hit rate 0.56% among 390,000; also: potency is read from the fitted curve at half-maximal effect; nearly all actives have a fitted effect of over 70% in size
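Compound inhibition of the preformed complex between 50 nM HP1-beta and 50 nM biotinylated H3K9me3 peptide was read by AlphaScreen. Buffer was PBS pH 7.4 with 0.01% Tween-20. Incubations ran 30 min at room temperature, with 10 ug/mL donor/acceptor beads.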
JMJD2A Tudor – JMJD2A Tudor domain (human) inhibition; hit rate 4.4% among 390,000; AID 504339; AlphaScreen JMJD2A-Tudor / H3K4me3 peptide binding; Potency, µM (series often up to 114 µM), inactives show top-dose activity change, negative = inhibition, most hits filed as inhibitors; also: potency is read from the fitted curve at half-maximal effect; % is scaled to controls: 0 for no effect and ±100 for the full control effect; nearly all actives have a fitted effect of over 50% in size
BAZ2B inh – blocks human BAZ2B; Q9UIF8; AlphaScreen BAZ2B-H3K14Ac peptide displacement; Potency, µM (series often up to 114 µM), for inactives: at the top dose activity change, negative = inhibition, most hits filed as inhibitors; hit rate 4.4% among 360,000; also: potency is read from the fitted curve at half-maximal effect; % is scaled to controls: 0 for no effect and ±100 for the full control effect; nearly all actives have a fitted effect of over 60% in size
Target sequence (Q9UIF8 whole entry, looked up): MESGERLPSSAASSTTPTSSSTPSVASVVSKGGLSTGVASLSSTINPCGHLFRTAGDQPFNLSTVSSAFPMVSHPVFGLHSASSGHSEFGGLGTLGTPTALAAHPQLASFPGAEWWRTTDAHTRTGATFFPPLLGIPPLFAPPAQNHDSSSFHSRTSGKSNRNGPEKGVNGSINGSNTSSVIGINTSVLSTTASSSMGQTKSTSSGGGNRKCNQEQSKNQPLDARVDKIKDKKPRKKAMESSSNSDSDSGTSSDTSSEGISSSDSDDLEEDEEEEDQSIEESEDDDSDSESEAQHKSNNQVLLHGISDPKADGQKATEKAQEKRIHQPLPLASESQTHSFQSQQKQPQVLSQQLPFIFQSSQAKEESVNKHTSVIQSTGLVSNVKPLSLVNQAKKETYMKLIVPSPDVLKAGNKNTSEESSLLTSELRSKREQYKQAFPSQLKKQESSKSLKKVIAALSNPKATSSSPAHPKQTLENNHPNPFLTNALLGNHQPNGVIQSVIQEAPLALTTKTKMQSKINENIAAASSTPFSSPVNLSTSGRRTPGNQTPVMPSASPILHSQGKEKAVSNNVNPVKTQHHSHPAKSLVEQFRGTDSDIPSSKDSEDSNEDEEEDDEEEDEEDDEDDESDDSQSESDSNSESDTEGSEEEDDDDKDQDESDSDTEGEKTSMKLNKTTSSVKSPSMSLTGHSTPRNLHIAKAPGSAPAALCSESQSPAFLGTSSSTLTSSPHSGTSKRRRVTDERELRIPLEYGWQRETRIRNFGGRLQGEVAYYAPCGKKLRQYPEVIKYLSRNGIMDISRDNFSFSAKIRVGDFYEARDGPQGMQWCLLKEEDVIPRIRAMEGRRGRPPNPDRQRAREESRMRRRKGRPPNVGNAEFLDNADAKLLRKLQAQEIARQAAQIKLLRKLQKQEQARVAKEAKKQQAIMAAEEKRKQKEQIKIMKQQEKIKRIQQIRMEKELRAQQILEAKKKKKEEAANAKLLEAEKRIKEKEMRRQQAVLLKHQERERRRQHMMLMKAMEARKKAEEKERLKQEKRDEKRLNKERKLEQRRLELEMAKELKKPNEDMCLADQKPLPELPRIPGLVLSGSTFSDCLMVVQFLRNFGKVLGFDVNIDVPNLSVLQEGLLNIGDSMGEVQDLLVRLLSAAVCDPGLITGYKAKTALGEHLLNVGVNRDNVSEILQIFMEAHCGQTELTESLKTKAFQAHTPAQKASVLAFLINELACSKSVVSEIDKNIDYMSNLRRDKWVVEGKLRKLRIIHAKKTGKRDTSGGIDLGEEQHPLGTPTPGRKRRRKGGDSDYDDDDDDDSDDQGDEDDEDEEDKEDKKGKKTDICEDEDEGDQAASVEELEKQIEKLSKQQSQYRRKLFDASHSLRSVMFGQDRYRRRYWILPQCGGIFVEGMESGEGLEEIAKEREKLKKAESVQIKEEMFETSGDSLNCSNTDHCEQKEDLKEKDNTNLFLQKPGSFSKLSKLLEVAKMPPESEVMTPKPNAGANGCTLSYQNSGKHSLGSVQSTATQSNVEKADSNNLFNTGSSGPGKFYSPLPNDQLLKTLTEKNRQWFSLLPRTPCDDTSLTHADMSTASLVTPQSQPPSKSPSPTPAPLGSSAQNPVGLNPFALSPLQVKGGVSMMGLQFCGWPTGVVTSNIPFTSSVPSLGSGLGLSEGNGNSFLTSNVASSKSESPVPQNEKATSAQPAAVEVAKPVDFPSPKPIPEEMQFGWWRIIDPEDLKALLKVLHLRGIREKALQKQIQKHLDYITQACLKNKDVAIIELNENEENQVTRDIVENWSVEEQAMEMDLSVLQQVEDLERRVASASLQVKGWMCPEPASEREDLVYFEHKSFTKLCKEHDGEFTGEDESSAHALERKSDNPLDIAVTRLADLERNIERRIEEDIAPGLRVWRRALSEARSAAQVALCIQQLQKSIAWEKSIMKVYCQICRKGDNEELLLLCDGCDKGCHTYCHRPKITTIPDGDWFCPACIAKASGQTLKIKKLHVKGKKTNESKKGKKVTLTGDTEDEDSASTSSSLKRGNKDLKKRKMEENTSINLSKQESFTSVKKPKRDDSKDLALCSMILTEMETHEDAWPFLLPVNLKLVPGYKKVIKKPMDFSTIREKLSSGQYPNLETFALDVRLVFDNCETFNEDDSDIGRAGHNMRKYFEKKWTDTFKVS
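In this displacement format the biotinylated H3(5-23) peptide acetylated at Lys14 serves as ligand at 50 nM, with BAZ2B at 50 nM in PBS pH 7.4 containing 0.01% Tween-20. Donor and acceptor beads are 10 ug/mL final.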
CtBP-E1A inh – blocks the CtBP interaction with E1A; AlphaScreen GST-E1A/His-CtBP binding, 1536-well; stronger effect = lower value; activity change, % (no concentration beside the values); hit rate 0.49% among 340,000; AID 651724; in the data active = activity change below about -65%; inconclusive = mostly about -30% to -63%; also: % is scaled to controls: 0 for no effect and ±100 for the full control effect
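In 5 uL wells, 23 nL compound meets equimolar GST-E1A and His-CtBP (5X stock 125 nM each) for 2 h, 37 °C. Beads (5X, 50 ug/mL) then 1 h, 37 °C, dark.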
* marks the source's active call; other numbers are inactive results; u = inconclusive; x = no result shown; ! = repeats disagree; [ ] = dose if it differs, or a comment. Unless noted, calls follow the shape of the dose curve; as a rule, active = well fitted inhibition curve with a large enough effect; inconclusive = small, poorly fitted or top-dose-only effect; inactive = no such curve, though single readings can be large or run the other way.

SMILES	G9a inh	Six1-Eya2 blk	HP1b chromo inh	JMJD2A Tudor	BAZ2B inh	CtBP-E1A inh
O=S1(=O)N=C(N/N=C/c2ccccn2)c2ccccc21	16%	-88*	35%	79µM*	35µM*	-81*
Cc1ccc(NC(=O)CCn2cccc2)cc1C	50µM*	-10	-16%	u	u	-11
Cc1noc(C)c1-c1ccc2ncnc(NCc3cccc(Cl)c3)c2c1	x	x	x	-12%	x	x
CCOC(=O)c1c(C)[nH]c(C)c1C(=O)COc1ncnc2cc([N+](=O)[O-])ccc12	-10%	-76*	-3%	-29%	u	-70*
O=[N+]([O-])c1ccc(C=NN2CCOCC2)s1	x	-28	x	x	x	-3
CC(C(=O)Nc1ccc(OC(F)(F)F)cc1)N1Cc2ccccc2C1=O (stereo not drawn)	-8%[59 µM]	x	27%	-11%	2%	x
O=C(Nc1nc(-c2ccccn2)cs1)c1ccc(-c2ccccc2F)o1	43%[12.7 µM]	u	39%	u	79µM*	-70*
CCCc1nnc(NC(=O)C2CC(=O)N(C3CCCC3)C2)s1 (stereo not drawn)	22µM*	21	-9%	-11%	1%	0
CC(C)(C)C1CCC(OCC(O)CN2CCCC2)CC1 (stereo not drawn)	x	0	33%	-1%	-1%	1
CCOC(=O)c1cc(C)[nH]c(=S)c1C#N	-1%[0.501 µM]	-5	-14%	6.3µM*	u	0
COC(=O)C(Cc1c[nH]c2ccccc12)NC(=O)COc1cccc(C)c1 (stereo not drawn)	0%[59 µM]	x	29%	-25%	-26%	x
COc1cccc(NC(=O)CN2CCSc3ccccc32)c1	22µM*	-22	3%	-33%	u	-7
Cc1nc(Cl)cc(N/N=C/c2ccc(O)cc2O)n1	u	-67*	39%	u	35µM*	-81*
CCOc1cc(-c2nc(-c3ccccc3)c(-c3cc([N+](=O)[O-])ccc3C)[nH]2)ccc1O	14µM*	-26	-30%	u	u	-16
CCOc1ccc(S(=O)(=O)N2CCCCC2)cc1NC(=O)C1CSC2(C)CCC(=O)N12 (stereo not drawn)	40µM*	-10	12%	-11%	-2%	6
O=C(NC1CCCCC1)c1ccc(CSc2nc3cccnc3n2Cc2cccc(F)c2)cc1	-32%[59 µM]	x	34%	-15%	1%	x
COc1ccc(C(=O)Nc2ccc(C(=O)N3CCCCC3)cc2)cc1OC	23%	-3	17%	4%	4%	-10
Cc1cc(=O)[nH]c(N/N=C/c2ccc(Br)s2)n1	15%[59 µM]	-73*	28%	9%	-2%	u
O=C(CSc1nnc(-c2cccc(Cl)c2)o1)N1CCc2ccccc21	-1%[59 µM]	x	8%	-14%	1%	x
Cc1noc(C)c1-c1nccc(NCc2ccccc2)n1	-49%[0.501 µM]	x	x	x	x	x
COCCN1C(=O)c2oc3ccccc3c(=O)c2C1c1ccc(OC)c(OC)c1 (stereo not drawn)	-4%	-10	u	56µM*	-4%	4
COc1ccc(-c2cc(C(=O)Nc3c(C(=O)c4ccc(C)cc4)oc4ccccc34)no2)cc1	0%[59 µM]	x	14%	-7%	1%	x
CC1=NN(c2ccccc2)C(=O)/C1=C\c1cn(-c2ccccc2)nc1C	u	15	8.9µM*	u	x	0
O=C(CCn1c2c(c3ccccc31)CCCC2)NNC(=O)c1ccc([N+](=O)[O-])cc1	16µM*	-26	-5%	-32%	-36%	-26
Cc1ccc2nc3c(cc(C(=O)NCc4cccnc4)c(=N)n3C(C)C)c(=O)n2c1	40µM*	x	x	x	1%	x
SMILES	G9a inh	Six1-Eya2 blk	HP1b chromo inh	JMJD2A Tudor	BAZ2B inh	CtBP-E1A inh
COCCNC(=O)C1CCN(S(=O)(=O)c2ccc3c(c2)CCCN3C(C)=O)CC1	7%[59 µM]	x	27%[57 µM]	3%	3%	x
Cc1ccc(NC2CCCN(C(=O)C3CCCCC3)C2)cc1C (stereo not drawn)	x	-21	12%	-35%	79µM*	-23
CC(=O)N1CCCc2cc(S(=O)(=O)NCc3ccccc3Cl)ccc21	0%[59 µM]	x	34%[57 µM]	-1%	2%	x
CCC1Cc2c(nc(N)c3c(N)nc(N4CCCCC4)c(C#N)c23)O1 (stereo not drawn)	4%	0	4%	-5%	0%	-1
Cc1noc2ncnc(N3CCCC(C(=O)NC(C)C)C3)c12 (stereo not drawn)	-5%[59 µM]	x	4%	-7%	3%[57.1 µM]	x
COc1ccc(OC)c(CCNc2nc3cc(OC)c(OC)cc3c3nc(-c4cccnc4)nn23)c1	-5%[59 µM]	x	32%	3%	3%	x
COc1ccccc1Nc1ccc(S(=O)(=O)N2CCCCC2)cc1[N+](=O)[O-]	u	u	u	10µM*	8.9µM*	-25
O=c1[nH]nc(Cc2ccc(-c3cccc(Cl)c3)o2)c2ccccc12	u	-1	43%	-5%	0%	0
C=CCn1c(C)cc(C(=O)COc2ccc(N(C)S(=O)(=O)c3ccc(NC(C)=O)cc3)cc2)c1C	x	-16	9%	-18%	x	-10
Cc1ccc2c(Cl)cc(Cl)c(OCC(=O)NCc3ccco3)c2n1	9%[12.7 µM]	x	x	x	40µM*	x
COc1ccccc1-c1cc(Nc2ccn[nH]2)ncn1	2%[0.501 µM]	x	x	x	x	x
CCn1c(C)nc2cc(C(=O)N/N=C/c3cccc(O)c3O)ccc21	-32%	-80*	31%	79µM*	79µM*	-94*
COc1cccc(C=NN2CCCCCC2)c1OC	x	-20	u	56µM*	x	-24
Cc1ccc(NC(=O)COC(=O)/C=C/c2cccc(Cl)c2)cc1S(=O)(=O)N1CCOCC1	40µM*	-10	19%	-22%	7%	u
COC(=O)CSc1nnc(-c2ccc(S(=O)(=O)N3CCCC3)cc2)o1	10%	2	30%	3%	9%	6
Cc1ccc(C(=O)N/N=C/C=C/c2ccccc2)cc1	4%	-18	31%	1%	-32%	0
O=C(O)c1ccc(N/N=C/c2cccc3cccnc23)cc1	x	6	87%	-5%[11.4 µM]	71µM*	14
CCC1(c2ccc(Cl)cc2)NC(=S)N(c2ccc(C)cc2)N1 (stereo not drawn)	28µM*	1	9%	79µM*	-35%	-3
N=c1n(CCN2CCCCC2)c2ccccc2n1CC(O)c1cccc(Br)c1 (stereo not drawn)	50µM*	-5	32%	-20%	-10%	-4
Cc1cccc(OCC(=O)Nc2cccc(C(=O)OCc3cc(=O)n4c(C)csc4n3)c2)c1	7%[59 µM]	x	10%	-5%	-1%	x
Cc1ccc2c(c1)c1c(c(=O)n(-c3ccccc3)c(=O)n1Cc1ccccc1C)n2C	-7%[59 µM]	x	34%	-19%	-11%	x
